Hits are enriched below; roughly 4.5% of the tested compounds scored in any of these assays.
Rpn11 inh: inhibitors of human proteasome Rpn11; O00487; human 26S proteasome, Ub4-pepOG fluorescence polarization; 20S core pre-blocked with epoxomicin; inhibition, % at 20 µM; hit rate 0.59% among 360,000;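 active = inhibition at 20 µM, scaled to each plate's controls, above about 33%, limit read from the data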
Target sequence (O00487 whole entry, looked up): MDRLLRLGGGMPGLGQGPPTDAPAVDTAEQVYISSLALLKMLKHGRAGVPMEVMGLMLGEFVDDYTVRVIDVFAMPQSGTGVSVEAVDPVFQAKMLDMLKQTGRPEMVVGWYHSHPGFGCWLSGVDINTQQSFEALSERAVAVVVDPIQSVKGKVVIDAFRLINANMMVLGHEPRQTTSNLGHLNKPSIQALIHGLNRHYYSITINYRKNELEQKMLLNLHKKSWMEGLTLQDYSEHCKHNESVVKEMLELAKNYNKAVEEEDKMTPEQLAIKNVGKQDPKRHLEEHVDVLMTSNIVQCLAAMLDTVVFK
EBNA-1 inhibitor: blocks EBNA-1 binding to DNA | hit rate 0.34% among 300,000 | EBNA-1 DNA binding, fluorescence polarization | inhibition, % at 14.8 µM; in the data active = inhibition above about 28%
dFosB act: activators of mouse delta FosB homodimer; P13346; purified delta FosB, TAMRA-CDK5 oligo fluorescence polarization; percent of positive-control signal above neutral wells; activation, % at 25 µM; hit rate 0.99% among 340,000;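 active = mean activation above about 17%, with every replicate also reaching it, limit read from the data, passing the limit was not always enough; inconclusive = only one of the two conditions met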
GRIN3A LBD mod: modulates the human NR3A ligand-binding domain; NR3A LBD differential scanning fluorimetry, Tm shift; 0% = protein alone, 100% = glycine-bound protein; hit rate 2.5% among 340,000; Tm shift relative to glycine control, % at 25 µM;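 active = melting temperature shift of at least 10% of the positive control shift, at one fixed dose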
ZTA DNA inh: blocks Epstein-Barr virus ZTA, an EBNA-1 counter-screen; AID 2234; ZTA-DNA binding, fluorescence polarization; inhibition, % at 11 µM; hit rate 0.15% among 320,000; P03206; in the data active = inhibition above about 33%
Target sequence (P03206 whole entry, looked up): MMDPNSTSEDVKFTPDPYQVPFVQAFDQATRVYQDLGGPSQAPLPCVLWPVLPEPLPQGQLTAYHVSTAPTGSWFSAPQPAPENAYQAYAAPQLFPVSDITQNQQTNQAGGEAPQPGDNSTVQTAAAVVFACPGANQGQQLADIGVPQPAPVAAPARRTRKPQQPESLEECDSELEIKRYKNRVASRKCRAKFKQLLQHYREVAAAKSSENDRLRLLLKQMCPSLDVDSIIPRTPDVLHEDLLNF
TPT1 inh: blocks Candida albicans tRNA 2'-phosphotransferase; hit rate 0.81% among 300,000; inhibition, % at 5 µM; recombinant caTPT1, FP RNA substrate dephosphorylation;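 active = inhibition above the mean of all tested compounds plus 3 SD, set per screening campaign, cut at about 24% in these data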;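 also: plate controls were DMSO alone for no effect and ferristatin control at 100 nM for full effect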
EBNA-1 confirm: EBNA-1 (EBV) inhibition, confirmation; inhibition, % at 14.8 µM; AID 2292; shares compounds with EBNA-1 inhibitor; hit rate 35% among 830; Recombinant EBNA-1 DBD, Cy5-DNA fluorescence polarization;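 active = mean inhibition across replicates above a set limit taken from the earlier primary screen, cut at about 28% in these data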;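 also: plate controls were EBNA-1 protein with DMSO for no effect and wells lacking EBNA-1 for full effect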
ZTA counter trip: ZTA (EBV) inhibition, triplicate counter-screen | shares compounds with EBNA-1 inhibitor | Zta-ZRE DNA binding, Cy5 fluorescence polarization | inhibition, % at 11.1 µM | 830 tested, under 10 active;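 active = mean inhibition over triplicates above a set limit taken from the primary EBNA-1 screen, cut at about 37% in these data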;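 also: purified full length Zta protein with Cy5 labeled ZRE DNA probe; 0% = Zta with DMSO and 100% = wells lacking Zta protein; inhibitors lower polarization by freeing the labeled DNA probe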
An asterisk follows results filed as active; ? = inconclusive; / = no result given.

SMILES	Rpn11 inh	EBNA-1 inhibitor	dFosB act	GRIN3A LBD mod	ZTA DNA inh	TPT1 inh	EBNA-1 confirm	ZTA counter trip
CCC(C)c1ccccc1NC(=S)NC(=O)c1ccco1 (stereo not given)	2.4	-3.9	-7.5	1.6	6.2	1.9	/	/
S=c1nc[nH]c2c1[nH]c1ccc(Cl)cc12	1.3	42.7*	-0.7	33.1*	11.9	-1.0	22.2	0.1
COc1ccc(CC(=O)NNS(=O)(=O)c2ccc(F)cc2)cc1	-5.2	0.3	0.5	-2.3	-2.9	-1.4	/	/
O=C(Nc1nnc(CC(c2ccccc2)c2ccccc2)s1)c1ccco1	5.2	37.4*	4.6	2.3	-13.3	6.1	18.2	5.3
O=C(O)c1cccc(-n2cccc2/C=C\[N+](=O)[O-])c1	-3.4	9.2	-7.9	1.9	25.1	-6.7	/	/
O=C(Oc1ccc(Br)cc1C(=S)N1CCCC1)c1ccccc1F	13.9	-8.4	-10.0	1.6	-2.1	-1.0	/	/
Cc1ccc2nc(SCC(=O)NCc3cccs3)c(C#N)cc2c1	5.9	32.6*	7.0	-19.9	4.8	-5.2	-0.7	7.3
Cn1ncc([N+](=O)[O-])c1C(=O)N1CCCCCC1	-32.1	/	0.7	-2.6	/	/	/	/
CCOC(=O)C1CCN(Cc2ccc(Cl)c(Cl)c2)CC1	-5.8	45.5*	-1.6	-0.3	0.9	0.7	3.7	5.1
CN=C1SC(CC(=O)Nc2c(C)cccc2C)C(=O)N1/N=C/c1cccs1 (stereo not given)	6.4	35.6*	1.5	5.0	4.3	1.3	5.2	-4.9
CC1(C)CC2(CCO1)OC(=O)CC2C(=O)Nc1ccccc1Cl (stereo not given)	7.3	3.4	5.2	0.1	-1.4	-1.7	/	/
COc1ccc(/C(C)=N/NC(=O)c2nnn(-c3nonc3N)c2CN(C)c2ccccc2)cc1	-2.6	8.6	-3.2	-14.1	0.4	1.9	/	/
CC(=O)Nc1ccc(S(=O)(=O)N2CCN(Cc3nc4sc(C)c(C)c4c(=O)[nH]3)CC2)cc1	8.2	27.5*	-0.9	0.8	0.4	-4.6	55.0*	-0.3
COc1ccc(CCNC(=O)c2cc3c(C)nccc3[nH]c2=O)cc1OC	12.5	-5.8	-6.5	-1.6	-22.1	0.7	/	/
Cc1nnc(NC(=O)CSc2ncnc3scc(-c4ccccc4)c23)s1	-1.4	34.0*	-2.4	1.0	13.4	4.0	29.1*	-6.7
COc1cc(C)c(S(=O)(=O)NCc2cccnc2)cc1C	-1.8	-3.6	2.6	3.1	-12.4	-0.8	/	/
O=C(O)c1ccc(N/N=C/c2ccc(-c3cccc(Cl)c3)o2)cc1	9.9	4.8	-3.4	-7.1	-3.8	3.0	/	/
Cc1ccccc1Nc1nc(N)nc(CSc2nc3ccccc3c(=O)n2CCCO)n1	-3.3	42.2*	-5.3	-4.5	8.9	-1.4	-1.8	5.5
CCc1ccc(NC(=O)C(C)n2nc(C)c([N+](=O)[O-])c2C)cc1 (stereo not given)	-6.3	-13.1	-5.9	0.3	-6.0	3.2	/	/
O=C1N=C(N2CCN(c3ccccc3)CC2)S/C1=C\c1cn[nH]c1-c1ccccc1	2.2	138.2*	-1.3	-0.5	2.3	-1.8	33.8*	3.0
CCOc1ccccc1CNCCOC	-6.4	-2.5	2.0	0.4	12.2	0.9	/	/
O=C(CCSc1nc2ccccc2s1)N/N=C/c1c(O)ccc2ccccc12	28.8	48.5*	21.0*	-0.1	21.5	3.0	5.7	8.0
COc1ccc(/C=C/C(=O)Oc2cccc(/C=N/NC(=O)c3cccc(F)c3)c2)cc1	7.5	28.8*	2.9	0.8	0.4	-8.5	3.5	1.2
O=S(=O)(NN1CCOCC1)c1ccc(Br)cc1	6.7	7.6	-2.4	2.9	17.9	-2.2	/	/
Nc1c(C(=O)NCc2ccc3c(c2)OCO3)nnn1Cc1cccc(F)c1	2.5	75.7*	15.5	-0.8	-2.9	2.6	28.8*	8.2
SMILES	Rpn11 inh	EBNA-1 inhibitor	dFosB act	GRIN3A LBD mod	ZTA DNA inh	TPT1 inh	EBNA-1 confirm	ZTA counter trip
O=C(CN1CCN(c2ccccn2)CC1)Nc1ccc(F)c(F)c1	-2.5	-8.6	0.7	0.1	18.5	0.5	/	/
O=C(Nc1cccc(O)c1)c1ccc(Br)cc1	-1.1	6.6	-4.9	5.2	4.1	2.4	/	/
CN(C)c1ccc(/C=C(\C#N)C(=O)NCc2ccco2)cc1	/	43.8*	/	/	24.4	42.5*	69.1*	-4.8
COCCn1c(-c2cccc([N+](=O)[O-])c2)nc2c1c(=O)[nH]c(=O)n2Cc1ccccc1	4.1	-3.1	-1.2	-1.3	-7.0	1.3	/	/
CCN1CCN(C(=O)c2ccc(N3CC4CC(C3)c3cccc(=O)n3C4)c(NC(=O)c3cc(OC)cc(OC)c3)c2)CC1 (stereo not given)	-8.6	-8.3	-2.6	0.7	-0.2	0.7	/	/
CN(C(=O)COC(=O)c1ccc2[nH]c3c(c2c1)CCCC3)C1CCS(=O)(=O)C1 (stereo not given)	-2.2	-0.5	-3.1	-2.9	3.5	1.6	/	/
CCOC(=O)Cc1cc(=O)[nH]c(/N=C(\N)Nc2ccc(C)cc2C)n1	3.5	47.0*	4.2	0.4	4.8	-1.5	-1.6	-0.3
O=C(COC(=O)c1ccc(CNS(=O)(=O)c2ccc(F)c(Cl)c2)cc1)NCC1CCCCC1	-13.8	30.9*	0.0	-23.4	-11.3	-3.2	0.3	-1.3
O=C(Cn1nc(-c2ccc3c(c2)OCCO3)ccc1=O)Nc1cccc(NC(=O)c2ccccn2)c1	/	40.8*	/	/	0.6	-4.4	43.4*	12.3
COc1ccc(C(=O)CSc2nnc(CN3CCCC3)n2-c2ccc(F)cc2)c(OC)c1	5.3	5.3	-14.5	-0.4	-12.5	2.4	/	/
CC(C)C(=O)Nc1cccc(C(=O)OCC(=O)c2ccc(Cl)cc2Cl)c1	4.8	41.0*	-22.6	-3.5	4.0	-2.0	79.2*	7.8
O=C(CSc1nc2ccccc2n1Cc1ccccc1Cl)N/N=C/c1ccccc1C(=O)O	2.0	2.5	-13.1	-2.3	10.6	0.0	/	/
Nc1nnnn1/N=C/c1ccccc1OCc1ccccc1	6.3	28.8*	-7.3	-1.1	9.5	-4.3	13.9	-7.8
CCOC(=O)c1nn(C)c(=S)n(C)c1=O	2.1	/	-6.5	0.2	/	/	/	/
O=C(CCN1C(=O)/C(=C/c2cccs2)SC1=S)NC1=NCCS1	3.5	33.6*	2.4	-2.7	-4.1	6.5	-0.5	-4.7
CC1CCCCC1NC(=O)CCn1c(=S)[nH]c2ccccc2c1=O (stereo not given)	1.7	/	/	/	/	/	/	/

Bioassay records as filed in PubChem BioAssay.
